Assay results reported in PubChem BioAssay (NCATS).
Values without a mark were called inactive. Records with an inconclusive call do not appear. A call without a number means that no potency is given here. Calls of active or inactive are those of the source. Unless noted, calls come from the whole dose curve; as a rule, active = well fitted inhibition curve with a large enough effect; inconclusive = small, poorly fitted or top-dose-only effect; inactive = no such curve, though single readings can be large or run the other way.

How the values were obtained:
[1] = biological target: Cytochrome P450 1A2 (Homo sapiens) (UniProt P05177); experiment: p450-cyp1a2 (AID 410; calls by dose curve; note: potency is the fitted concentration of half-maximal effect)
Cytochrome P450 1A2 (Homo sapiens), sequence (P05177 whole entry, looked up): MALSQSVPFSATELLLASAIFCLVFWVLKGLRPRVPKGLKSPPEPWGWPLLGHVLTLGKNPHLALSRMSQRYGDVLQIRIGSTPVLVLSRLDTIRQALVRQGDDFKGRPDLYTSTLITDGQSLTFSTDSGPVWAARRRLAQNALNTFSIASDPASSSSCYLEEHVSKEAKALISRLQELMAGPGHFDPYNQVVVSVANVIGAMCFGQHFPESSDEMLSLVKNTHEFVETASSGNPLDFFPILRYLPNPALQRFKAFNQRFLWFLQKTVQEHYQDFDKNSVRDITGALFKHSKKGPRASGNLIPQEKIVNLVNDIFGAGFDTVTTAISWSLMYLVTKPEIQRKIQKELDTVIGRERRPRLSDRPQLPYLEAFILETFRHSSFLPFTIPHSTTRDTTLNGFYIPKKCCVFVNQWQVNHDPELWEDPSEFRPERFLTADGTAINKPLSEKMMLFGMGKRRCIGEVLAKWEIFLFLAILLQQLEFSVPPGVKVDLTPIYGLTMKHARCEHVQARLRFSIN
In short: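 Luminescent readout of luciferin formed from Luciferin-ME by human CYP1A2; data normalized against complete inhibition by 57 uM furafylline. Enzyme 20nM, substrate 100uM at Km, 100mM KPO4 buffer, 60 min reaction at room temperature.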

[2] = biological target: Glucocorticoid receptor (Homo sapiens) (UniProt P04150); experiment: GR-GFP Redistribution (AID 450;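 active = compounds whose dose series gives a full or clear partial fitted curve of increased nuclear translocation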; note: potency is the fitted concentration of half-maximal effect)
Glucocorticoid receptor (Homo sapiens), sequence (P04150 whole entry, looked up, the tested form may be a part): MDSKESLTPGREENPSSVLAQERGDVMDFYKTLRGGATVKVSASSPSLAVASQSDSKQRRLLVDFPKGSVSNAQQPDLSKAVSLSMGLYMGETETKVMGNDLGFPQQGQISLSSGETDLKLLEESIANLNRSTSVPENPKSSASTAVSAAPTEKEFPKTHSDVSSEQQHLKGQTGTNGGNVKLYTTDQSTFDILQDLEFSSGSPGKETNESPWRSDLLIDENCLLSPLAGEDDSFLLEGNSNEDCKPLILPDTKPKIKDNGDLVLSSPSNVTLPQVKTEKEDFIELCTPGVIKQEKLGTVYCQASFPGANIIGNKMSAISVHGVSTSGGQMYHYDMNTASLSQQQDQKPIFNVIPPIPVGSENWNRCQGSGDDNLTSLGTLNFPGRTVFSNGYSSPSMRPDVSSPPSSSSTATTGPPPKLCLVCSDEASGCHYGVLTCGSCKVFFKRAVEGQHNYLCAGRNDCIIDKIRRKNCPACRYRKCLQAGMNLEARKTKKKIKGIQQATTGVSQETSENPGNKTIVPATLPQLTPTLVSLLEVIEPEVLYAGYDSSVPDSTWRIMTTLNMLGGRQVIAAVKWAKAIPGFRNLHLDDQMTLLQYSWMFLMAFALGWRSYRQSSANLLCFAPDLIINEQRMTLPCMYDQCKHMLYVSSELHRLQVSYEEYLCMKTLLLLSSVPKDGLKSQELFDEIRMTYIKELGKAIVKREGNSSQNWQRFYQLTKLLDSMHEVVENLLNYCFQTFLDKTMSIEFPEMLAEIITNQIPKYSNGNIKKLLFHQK

[3] = biological target: Glucocorticoid receptor (Homo sapiens) (UniProt P04150); experiment: GR-EFC Redistribution (AID 451; calls by dose curve; note: potency is the fitted concentration of half-maximal effect); conditions: CHO-K1 GR-EFC translocation, beta-gal luminescence, 2 h
In short: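 CHO-K1 cells stably expressing nuclear-localized β-gal enzyme acceptor and GR fused C-terminally to the enzyme donor fragment; ligand-driven nuclear translocation restores β-gal by complementation. Compounds titrated up to 46 uM final, 2 h at 37 °C; luminescence read.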

[4] = biological target: Cytochrome P450 2D6 (Homo sapiens) (UniProt P10635); experiment: qHTS Assay for Inhibitors and Substrates of Cytochrome P450 2D6 (AID 891);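 note: luciferin methyl ether substrate demethylated by CYP2D6 with NADPH regeneration; nearly all actives have a fitted effect of over 60% in size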
Cytochrome P450 2D6 (Homo sapiens), sequence (P10635 whole entry, looked up): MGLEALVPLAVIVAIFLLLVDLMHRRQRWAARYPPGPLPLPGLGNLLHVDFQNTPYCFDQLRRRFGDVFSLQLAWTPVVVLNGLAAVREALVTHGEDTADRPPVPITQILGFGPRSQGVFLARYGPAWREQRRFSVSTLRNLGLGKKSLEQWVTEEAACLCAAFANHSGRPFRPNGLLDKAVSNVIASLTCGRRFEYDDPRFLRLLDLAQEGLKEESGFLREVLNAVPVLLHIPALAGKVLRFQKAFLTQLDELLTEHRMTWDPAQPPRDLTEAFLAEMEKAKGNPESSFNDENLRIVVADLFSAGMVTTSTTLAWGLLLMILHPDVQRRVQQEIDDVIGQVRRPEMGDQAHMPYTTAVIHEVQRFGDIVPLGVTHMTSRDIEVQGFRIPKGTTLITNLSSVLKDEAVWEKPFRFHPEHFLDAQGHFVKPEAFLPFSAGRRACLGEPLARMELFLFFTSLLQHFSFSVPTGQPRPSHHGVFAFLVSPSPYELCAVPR
In short: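 Human CYP2D6 (5 nM) with 30 uM Luciferin-ME EGE (at Km) in 100 mM KPO4, compound preincubated 10 min, then NADPH regeneration system for 60 min at room temperature. Luciferin read by luminescence; normalized to 1.43 uM quinidine.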

[5] = biological target: 3',5'-cyclic-AMP phosphodiesterase 4B (Homo sapiens) (UniProt Q07343); experiment: qHTS Assay for Inhibitors of PDE-IV (AID 607; active = well fitted activation curve with a large enough effect in the main read-out, with a control signal flat, not every such curve was filed as active)
3',5'-cyclic-AMP phosphodiesterase 4B (Homo sapiens), sequence (Q07343 whole entry, looked up): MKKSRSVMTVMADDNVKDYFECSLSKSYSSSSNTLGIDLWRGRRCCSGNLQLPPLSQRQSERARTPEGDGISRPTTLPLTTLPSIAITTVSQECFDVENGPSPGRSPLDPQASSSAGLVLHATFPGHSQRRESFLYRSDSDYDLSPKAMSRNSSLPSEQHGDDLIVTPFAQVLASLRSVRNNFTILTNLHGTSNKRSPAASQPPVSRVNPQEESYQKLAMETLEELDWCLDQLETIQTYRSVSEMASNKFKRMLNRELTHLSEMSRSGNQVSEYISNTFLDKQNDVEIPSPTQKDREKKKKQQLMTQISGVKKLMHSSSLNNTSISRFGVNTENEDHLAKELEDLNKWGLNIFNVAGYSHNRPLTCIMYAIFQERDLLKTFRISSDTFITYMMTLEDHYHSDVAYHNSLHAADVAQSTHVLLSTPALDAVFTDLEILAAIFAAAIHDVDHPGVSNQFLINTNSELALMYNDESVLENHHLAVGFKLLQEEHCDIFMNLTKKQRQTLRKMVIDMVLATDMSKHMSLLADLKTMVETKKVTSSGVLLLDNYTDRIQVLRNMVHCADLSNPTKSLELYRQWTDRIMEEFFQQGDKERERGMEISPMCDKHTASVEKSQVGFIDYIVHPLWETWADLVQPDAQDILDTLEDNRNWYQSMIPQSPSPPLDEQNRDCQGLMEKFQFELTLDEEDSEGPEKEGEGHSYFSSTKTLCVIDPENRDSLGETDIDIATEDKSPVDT
In short: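 ACTOne HEK293 cells carry a modified cAMP-gated CNG channel and express endogenous PDE4; plated 1000 cells/well, compounds up to 22.9 uM final. Membrane-potential dye fluorescence (ex 535/em 590) was read; parental cells received 10 uM forskolin + 100 uM RO 20-1724.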

[6] = biological target: Cytochrome P450 2C19 (Homo sapiens) (UniProt P33261); experiment: qHTS Assay for Inhibitors and Substrates of Cytochrome P450 2C19 (AID 899); note: nearly all actives have a fitted effect of over 60% in size; note: potency is the fitted concentration of half-maximal effect
Cytochrome P450 2C19 (Homo sapiens), sequence (P33261 whole entry, looked up): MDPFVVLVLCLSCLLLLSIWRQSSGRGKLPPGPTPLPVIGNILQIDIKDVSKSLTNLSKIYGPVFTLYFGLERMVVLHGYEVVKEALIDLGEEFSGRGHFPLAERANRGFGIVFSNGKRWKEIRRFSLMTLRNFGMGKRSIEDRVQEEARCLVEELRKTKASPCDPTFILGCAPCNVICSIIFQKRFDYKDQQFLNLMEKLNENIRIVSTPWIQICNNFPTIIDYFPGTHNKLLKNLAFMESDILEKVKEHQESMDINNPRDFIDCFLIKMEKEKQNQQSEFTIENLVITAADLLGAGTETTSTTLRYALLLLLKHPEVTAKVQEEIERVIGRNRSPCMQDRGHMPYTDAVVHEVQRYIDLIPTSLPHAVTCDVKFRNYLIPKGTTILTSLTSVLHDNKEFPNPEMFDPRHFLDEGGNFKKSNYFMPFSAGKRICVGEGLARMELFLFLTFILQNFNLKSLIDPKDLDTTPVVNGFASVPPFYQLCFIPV
In short: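 Human CYP2C19 (5nM) with Luciferin-H EGE at 10uM (its KM) in 50mM KPO4 was preincubated with compound for 10 min at 37C. NADPH regeneration started a 60 min 37C reaction. Luciferin was read by luminescence, normalized to 57uM ketoconazole.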

[7] = biological target: Mitogen-activated protein kinase 10 (Mus musculus) (UniProt Q61831); experiment: JNK3 AlphaScreen Assay (AID 530; active = well fitted curve in either direction with a large enough effect, not every such curve was filed as active;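 note: kinase came from lysate of stimulated human HepG2 cells; signal reports phosphorylation of biotinylated GST-cJun 1-79 at Ser73 with 10 µM ATP; series mostly up to about 57 µM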)
In short: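 Inhibitors reduce antibody binding to phosphorylated biotin-cJun, lowering AlphaScreen luminescence. Lysates from HepG2 cells pre-activated by IL-1beta plus TNF-alpha supplied JNK3; compounds were titrated.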

[8] = biological target: Cytochrome P450 2C9 (Homo sapiens) (UniProt P11712); experiment: qHTS Assay for Inhibitors and Substrates of Cytochrome P450 2C9 (AID 883); note: nearly all actives have a fitted effect of over 60% in size
Cytochrome P450 2C9 (Homo sapiens), sequence (P11712 whole entry, looked up): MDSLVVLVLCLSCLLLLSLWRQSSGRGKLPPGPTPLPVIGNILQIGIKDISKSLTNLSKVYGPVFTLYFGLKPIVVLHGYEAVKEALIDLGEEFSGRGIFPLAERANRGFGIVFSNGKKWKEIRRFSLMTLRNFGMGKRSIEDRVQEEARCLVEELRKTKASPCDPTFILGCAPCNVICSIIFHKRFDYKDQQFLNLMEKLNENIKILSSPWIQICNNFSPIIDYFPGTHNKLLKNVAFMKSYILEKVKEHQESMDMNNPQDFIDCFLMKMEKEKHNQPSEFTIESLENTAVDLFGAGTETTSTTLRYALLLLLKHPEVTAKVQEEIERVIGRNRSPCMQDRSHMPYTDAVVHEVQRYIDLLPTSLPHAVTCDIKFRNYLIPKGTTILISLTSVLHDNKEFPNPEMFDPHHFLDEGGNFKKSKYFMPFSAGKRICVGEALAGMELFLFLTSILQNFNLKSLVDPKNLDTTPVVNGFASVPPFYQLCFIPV
In short: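 Human CYP2C9 (10nM) hydroxylated Luciferin-H (100uM, at its KM) to luciferin in 25mM KPO4. Compound was preincubated 10 min at 37C, then NADPH regeneration started a 60 min reaction at 37C. Luminescence was read after detection reagent, normalized to 57uM sulphaphenazole.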

Structure (SMILES)	Potency [1]	Potency [2] [µM]	Potency [3] [µM]	Potency [4]	Potency [5]	Potency [6]	Potency [7]	Potency [8]
COc1ccc([C@@H]2OC[C@]3(COC(C)=O)[C@H](C)C=C(C)[C@@H]2[C@H]3C)cc1	15.8 µM (active)	> 46	> 46	inactive				
CC(=O)[C@@H]1[C@H]2[C@@H](C(=O)[C@H]3OC[C@H]2O3)[C@@H]2C=Cc3ccccc3N12	31.6 µM (active)	> 46	> 46		inactive	5.01 µM (active)		
CC(C)C[C@@H](CC(=O)N[C@@H](CCC(=O)O)CC(=O)O)NC(=O)[C@@H]1CCCC[C@H]1NC(=O)C[C@H](CCCN)NC(=O)C[C@H](Cc1ccccc1)NC(=O)[C@@H]1CNCC[C@H]1N	inactive		> 46	inactive	inactive	inactive	inactive	inactive
CC(C)C[C@@H](CC(=O)N[C@@H](CCC(=O)O)CC(=O)O)NC(=O)[C@@H]1CCCC[C@H]1NC(=O)C[C@H](CCCN)NC(=O)C[C@H](Cc1c[nH]c2ccccc12)NC(=O)[C@@H]1CNCC[C@H]1N	inactive		> 46	inactive		inactive	inactive	inactive
CC(C)C[C@@H](CC(=O)N[C@H](CC(=O)N[C@@H]1CCNC[C@H]1C(=O)N[C@H](CC(=O)N[C@@H](CCC(=O)O)CC(=O)O)CC(C)C)C(C)C)NC(=O)[C@@H]1CNCC[C@H]1N	inactive		> 46	inactive	inactive	inactive	inactive	
CC(C)[C@@H](CC(=O)N[C@@H]1CCCC[C@H]1C(=O)N[C@H](CC(=O)N[C@@H](CCC(=O)O)CC(=O)O)Cc1c[nH]c2ccccc12)NC(=O)C[C@H](Cc1c[nH]c2ccccc12)NC(=O)[C@@H]1CNCC[C@H]1N	inactive		> 46	inactive	inactive	inactive		inactive
CC(C)C[C@@H](CC(=O)N[C@@H](CCCN)CC(=O)N[C@@H]1CCCC[C@H]1C(=O)N[C@H](CC(=O)N[C@@H](CCC(=O)O)CC(=O)O)CC(C)C)NC(=O)[C@@H]1CCCC[C@H]1N	inactive		> 46	inactive	inactive			inactive
CC(C)C[C@@H](CC(=O)N[C@@H](CCCN)CC(=O)N[C@@H]1CCCC[C@H]1C(=O)N[C@H](CC(=O)N[C@@H](CCC(=O)O)CC(=O)O)Cc1ccccc1)NC(=O)[C@@H]1CNCC[C@H]1N	25.1 µM (active)		> 46	inactive	inactive	inactive		inactive
CC(C)[C@@H](CC(=O)N[C@@H]1CCCC[C@H]1C(=O)N[C@H](CC(=O)N[C@@H](CCC(=O)O)CC(=O)O)Cc1c[nH]c2ccccc12)NC(=O)C[C@H](Cc1ccccc1)NC(=O)[C@@H]1CNCC[C@H]1N	inactive		> 46	inactive	inactive	inactive	inactive	inactive
NCCC[C@@H](CC(=O)N[C@@H]1CCNC[C@H]1C(=O)N[C@H](CC(=O)N[C@@H](CCC(=O)O)CC(=O)O)Cc1c[nH]c2ccccc12)NC(=O)C[C@H](Cc1ccccc1)NC(=O)[C@@H]1CNCC[C@H]1N	31.6 µM (active)		> 46	inactive	inactive	inactive		inactive
CC(C)[C@@H](CC(=O)N[C@@H]1CCNC[C@H]1C(=O)N[C@H](CC(=O)N[C@@H](CCC(=O)O)CC(=O)O)Cc1c[nH]c2ccccc12)NC(=O)C[C@H](Cc1c[nH]c2ccccc12)NC(=O)[C@@H]1CNCC[C@H]1N	inactive		> 46	inactive	inactive	inactive		inactive
CC(C)C[C@@H](CC(=O)N[C@H](CC(=O)N[C@@H]1CCNC[C@H]1C(=O)N[C@H](CC(=O)N[C@@H](CCC(=O)O)CC(=O)O)Cc1c[nH]c2ccccc12)C(C)C)NC(=O)[C@@H]1CNCC[C@H]1N	inactive		> 46		inactive	inactive		inactive
CC(C)C[C@@H](CC(=O)N[C@@H](CCC(=O)O)CC(=O)O)NC(=O)[C@@H]1CNCC[C@H]1NC(=O)C[C@@H](NC(=O)C[C@H](Cc1c[nH]c2ccccc12)NC(=O)[C@@H]1CCCC[C@H]1N)C(C)C	inactive		> 46	inactive	inactive			inactive
NCCC[C@@H](CC(=O)N[C@@H]1CCCC[C@H]1C(=O)N[C@H](CC(=O)N[C@@H](CCC(=O)O)CC(=O)O)Cc1ccccc1)NC(=O)C[C@H](CO)NC(=O)[C@@H]1CNCC[C@H]1N	inactive		> 46	inactive		inactive	inactive	
CC(C)C[C@@H](CC(=O)N[C@@H](CCCN)CC(=O)N[C@@H]1CCNC[C@H]1C(=O)N[C@H](CC(=O)N[C@@H](CCC(=O)O)CC(=O)O)Cc1c[nH]c2ccccc12)NC(=O)[C@@H]1CCCC[C@H]1N	inactive		> 46	inactive	inactive	inactive	inactive	
CC(C)[C@@H](CC(=O)N[C@@H]1CCCC[C@H]1C(=O)N[C@H](CC(=O)N[C@@H](CCC(=O)O)CC(=O)O)Cc1ccccc1)NC(=O)C[C@H](CO)NC(=O)[C@@H]1CNCC[C@H]1N	inactive		> 46	inactive	inactive			
